39 compounds from PubChem BioAssay AID1259240 (Keith Lab, Institute of Cancer Science, University of …, 2017) can be followed below.

Unmarked numbers belong to inactive results. The source made the active and inactive calls. No stated cut-off is given here; in the data, active means fold change mostly below about -2 (no sharp cut-off); inactive means mostly above about -1.8.

The assay in a line: TERT promoter activity modulators, primary screen, cell-based, luciferase reporter, human (AID 1259240). Particulars: A2780 TERT promoter luciferase reporter, 16 h; at 20 µM, fold versus average of vehicle-only wells. Background: Reporter assays use an easily measured gene product as a stand-in for the process of interest.
Turning to `O=C(CSc1ncnc2ccccc12)NC1CCCCC1`, the fold change was 1.03. On the same count and under the same terms, for `COCCn1c(SCC(=O)Nc2cc(C)on2)nc2c(c1=O)SC(C)C2` (centres undefined) the value was -1.21. Same read-out and setting: for `CCOC(=O)N1CCN(c2nc3ccccc3n3cnnc23)CC1` the value was 1.59; for `Cc1cccc(C(=O)N2N=C(c3ccc(NS(C)(=O)=O)cc3)CC2c2ccco2)c1` (centres undefined), 1.31. The same measure, in the same setting: the figure for `Cc1c(C(=O)N2CCOCC2)sc2nc3n(c(=O)c12)N=C(c1ccc(Cl)cc1)CS3` is 1.21.

Turning to `N#Cc1ccc(Cn2c(=O)n(Cc3ccccc3Cl)c(=O)c3cccnc32)cc1`, the fold change was -1.11. Still for that read-out and setting: the figure for `COc1ccc(-c2nc3s/c(=C\c4cc(OC)c(OC)c(OC)c4)c(=O)n3n2)cc1OC` is 1.65.

Take `CCOC(=O)C1CCCN(c2c(N3CCC(N4CCCCC4)CC3)c(=O)c2=O)C1` (centres undefined): the fold change is -1.11. Consider `COc1ccc2c(c1)/C(=c1/sc3n(c1=O)CN(c1ccc(C)c(Cl)c1)CN=3)C(=O)N2`, for which the fold change is -1.71. On the same count and under the same terms, for `Clc1ccc(Nc2c(-c3c[nH]c4ccccc34)nc3cnccn23)cc1` the value was -1.4. In the case of `Cn1c(=O)[nH]c(=O)c2c1nc(NCCCO)n2Cc1ccccc1Cl`, the fold change is -1.16. Regarding `Cc1oc(-c2ccccc2F)nc1CSc1nc2ccncc2[nH]1`, the fold change was -1.15.

For the compound `COc1cccc2cc(S(=O)(=O)c3ccccc3)c(=O)oc12`, the fold change is 1.83. Regarding `Cn1c(C(=O)NCCN2CCOCC2)cc2c(=O)[nH]c3ccccc3c21`, the fold change was 1.17. The same measure, in the same setting: the figure for `CCCC1=NN2C(=N)/C(=C\c3ccc(SCc4ccco4)o3)C(=O)N=C2S1` is -1.68; for `Cc1cc(C)n2c(NC(C)C)c(-c3ccc(C)o3)nc2n1` it is 1.2; for `Nc1ncnc2c1nc1n2CC(O)CS1` (centres undefined) it is -1.44. On the same count and under the same terms, the figure for `C=CCN1C(=O)C2(/C(=C(/O)c3ccccc3)C(=O)C(=O)N2CCCN2CCOCC2)c2ccccc21` (centres undefined) is 1.29; for `Cn1c(=O)[nH]c(=O)c2c1nc(NCCc1ccccc1)n2CCO` it is -1.23.

Turning to `Cc1ccc(-c2csc3ncnc(NCCC(=O)O)c23)cc1`, the fold change is 1.18. On the same count and under the same terms, the figure for `CCCNc1c(NC2CCN(C(=O)OCC)CC2)c(=O)c1=O` is -1.23.

As for `COc1ccc(C2c3c(oc4ccc(F)cc4c3=O)C(=O)N2Cc2ccc3c(c2)OCO3)cc1` (centres undefined), the fold change was -1.27.

As to `COc1ccc(Cl)cc1S(=O)(=O)n1ccnc1C(C)C`, the fold change was -4.76 (active). The same measure, in the same setting: for `O=C(NCc1ccccn1)c1cccn2c(=O)c3c4c(sc3nc12)CCCC4` the value was -1.8; for `CCOC(=O)c1c(NC(=O)Nc2ccc(F)cc2)sc2c1CCN(C(=O)OCC)C2`, -1.41; for `CCN(CC)CCNc1nc2c(c(=O)[nH]c(=O)n2C)n1CCCc1ccccc1`, -2.06 (active).

As for `CCOC(=O)C1CCN(c2cc(C)c(C#N)c3nc4ccccc4n23)CC1`, the fold change is -2.16 (active). Take `NC(=O)c1c(NC(=O)c2cc(-c3ccc(O)cc3)on2)sc2c1CCCC2`: the result was inactive. On the same count and under the same terms, for `O=C1Nc2ccc(Br)cc2/C1=C\c1nc2ccccc2c(=O)n1-c1cccc(C(=O)O)c1` the value was “inactive”. For the compound `CC(CC(=O)N1CCN(c2ccc([N+](=O)[O-])cc2)CC1)CC1=NS(=O)(=O)c2ccccc2N1` (centres undefined), the fold change was -1.48. Still for that read-out and setting: for `Cc1cccc2nc(COc3ccc(Cl)cc3)cn12` the value was -4.52 (active); for `O=C(Nc1ccc(F)cc1)c1c[nH]n2c(=O)cc(C3CCNCC3)nc12`, -1.37. For the compound `CN(CC(=O)NCc1ccco1)S(=O)(=O)c1ccc2c(c1)CCC(=O)N2`, the fold change is -1.35.

In the case of `COc1ccc(N2CCN(c3ccc4nnc(C)n4n3)CC2)cc1`, the fold change is -1.14. On the same count and under the same terms, for `CCOC(=O)C1CCCN(c2c(NC3CCN(C(=O)OCC)CC3)c(=O)c2=O)C1` (centres undefined) the value was 1.19; for `CN(C)C(=O)c1ccc2c(c1)n(C)c(=O)n2C`, 1.05; for `Fc1ccc(-c2ncc3ccccn23)cc1`, 1.16. Still for that read-out and setting: for `Cc1c(NC(=O)Nc2cccc(C#N)c2)c(=O)n(-c2ccccc2)n1C` the value was -1.39.

As for `COCCNc1cc(C)nc2c(-c3ccc(Cl)cc3)c(C)nn12`, the fold change is -1.07.
